# The full ranking holds about 18,000 sequences; the median of “log2 normalized intensity” is about 0.39, and the highest 2% start at about 6.6. This excerpt belongs to a sample that is enriched for the highest values.
# Target: T1, HNF4alpha2 (COS-7 nuclear extract) (Homo sapiens, UniProt P41235 1-474)
# T1 sequence: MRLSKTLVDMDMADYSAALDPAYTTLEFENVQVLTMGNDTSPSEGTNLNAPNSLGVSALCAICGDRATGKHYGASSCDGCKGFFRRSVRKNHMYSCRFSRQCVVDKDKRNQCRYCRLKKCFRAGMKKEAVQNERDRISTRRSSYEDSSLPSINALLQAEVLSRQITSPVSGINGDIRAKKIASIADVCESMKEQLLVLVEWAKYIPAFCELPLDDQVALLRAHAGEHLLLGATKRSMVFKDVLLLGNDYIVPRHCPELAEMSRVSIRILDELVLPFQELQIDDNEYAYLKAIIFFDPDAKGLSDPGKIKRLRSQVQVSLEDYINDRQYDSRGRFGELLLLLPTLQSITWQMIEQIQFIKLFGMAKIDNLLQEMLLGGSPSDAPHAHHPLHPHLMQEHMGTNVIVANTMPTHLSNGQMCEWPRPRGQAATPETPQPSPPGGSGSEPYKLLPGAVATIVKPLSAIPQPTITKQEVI
# Assay: protein-binding microarray; COS-7 nuclear extract on double-stranded Agilent 4x180k PBM; binding buffer, salt, pH and temperature not given in the material; high values mean tight binding
# Details: chain copies: 2; label: 3' end of strand 1 on the slide; dsDNA, one strand shown
# Summary of the method: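 A custom Agilent SurePrint G3 4x180k array, spotted in quadruplicate with ~44,000 test sequences as ~60-nt oligonucleotides made double-stranded, was incubated with nuclear extracts. The extracts came from COS-7 cells transiently transfected by CaPO4 with a human HNF4α isoform expression vector. Bound HNF4α was imaged on an Agilent G2565CA scanner at 2-µm resolution, and the binding signal was taken as Agilent software's background-corrected, normalized gProcessedSignal.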
row,Sequence,binding signal [log2 normalized intensity]
1,CGCATTTCTGCTTCTTCTCATTCTTGGAATGCCTAGGGAGATTAGAGTATCGGTCGA,1.39
2,AAGCAAACAAAACACGGACTTTGAAGCTCCGCCTAGGGAGATTAGAGTATCGGTCGA,1.95
3,ACTGCTCCAGTGGACATTGGCCCTTTGACCGCCTAGGGAGATTAGAGTATCGGTCGA,5.99
4,AAGGGCAGCAGTAACCCCCCAGGAGCGAGTGCCTAGGGAGATTAGAGTATCGGTCGA,3.54
5,AGGCAGTCTGTTGACCTTTGGCCAAGGGCAGCCTAGGGAGATTAGAGTATCGGTCGA,7.73
6,AGAAGTTGGACTTTGTACATTCCAAATACGGCCTAGGGAGATTAGAGTATCGGTCGA,6.88
7,GGCATGGGAAGCAGTGAGGGTGGGTTCAAAGCCTAGGGAGATTAGAGTATCGGTCGA,0.803
8,TTTGGAATTTGACCTCATTTGCTCCCAGTGGCCTAGGGAGATTAGAGTATCGGTCGA,3.85
9,GAATGTTGAACCTTTCTTTGTCTTTGCAATGCCTAGGGAGATTAGAGTATCGGTCGA,2.02
10,ATCTTTGACCTGGAGCATGACCCTTTGCAGGCCTAGGGAGATTAGAGTATCGGTCGA,2.68
11,TCTTAACATCAGAAGTTGGACTTTGTACATGCCTAGGGAGATTAGAGTATCGGTCGA,9.62
12,TGCTGGAGATGAGGCTCAGACCTGACCTTTGCCTAGGGAGATTAGAGTATCGGTCGA,6.49
13,CCGCGACAAGCGTCGCTGAGTGGAGGCCCAGCCTAGGGAGATTAGAGTATCGGTCGA,-0.847
14,TTCTCTGTGACCTTTGGAAGGTGGGGGAGGGCCTAGGGAGATTAGAGTATCGGTCGA,4.13
15,CTGCTTGATAGCCATCTGGTGGACTTTGCTGCCTAGGGAGATTAGAGTATCGGTCGA,5.26
16,AGTATATTGGCTTGGCTGTGTCCCTTGACCGCCTAGGGAGATTAGAGTATCGGTCGA,3.04

row,Sequence,binding signal [log2 normalized intensity]
1,CATTGGACCCTCCCAGCCAAACCCCACTCCGCCTAGGGAGATTAGAGTATCGGTCGA,5.01
2,ATGTGGTCAAAACTTTGTTTGAGTTCCAAAGCCTAGGGAGATTAGAGTATCGGTCGA,1.07
3,CTCCTCTCCAGCCCATCCTAAGCCCCAGGGGCCTAGGGAGATTAGAGTATCGGTCGA,1.15
4,CCTGAGGTGTGAGAGGGCAAAGGTCACAGCGCCTAGGGAGATTAGAGTATCGGTCGA,8.02
5,TATCTGGTTCAAAGGTCATTTCTGCTTGCAGCCTAGGGAGATTAGAGTATCGGTCGA,5.75
6,CTTTATCTAGATAAGTTTATTTACTTATGTGCCTAGGGAGATTAGAGTATCGGTCGA,1.49
7,TGAGAGAGCATCCAGATAAAGCTGAAGAAAGCCTAGGGAGATTAGAGTATCGGTCGA,-0.814
8,CCTCCCTCCATGCTGTAGATTGTGGAATGTGCCTAGGGAGATTAGAGTATCGGTCGA,1.81
9,GGGTGAAAGGGACTCATCTCCAAACGAGACGCCTAGGGAGATTAGAGTATCGGTCGA,-0.986
10,ACACAGTACTTTGTACATGGGAATAGACATGCCTAGGGAGATTAGAGTATCGGTCGA,0.863
11,ATCAAGGATTTTTTCTTGGACTTTGGTCATGCCTAGGGAGATTAGAGTATCGGTCGA,8.1
12,TGGGGTCTCGCTGCTTCGGCCTTTGACCTCGCCTAGGGAGATTAGAGTATCGGTCGA,7.94
13,GAGCTCAGTCACAGCAGTGGACTTTGACCTGCCTAGGGAGATTAGAGTATCGGTCGA,11.2
14,ATCTGGTGGTGGTTCTTGTTTCATTGCACAGCCTAGGGAGATTAGAGTATCGGTCGA,1.84
15,ATAAGACACATTCCATGCTTATCAGTGTACGCCTAGGGAGATTAGAGTATCGGTCGA,0.893
16,AGTGGAATGTGCCCTTTGACCTCTCTCTCCGCCTAGGGAGATTAGAGTATCGGTCGA,7.71

# From paper PMC10726135, “HNF4α isoforms regulate the circadian balance between carbohydrate and lipid metabolism in the liver”
